Laboratory results from PubChem BioAssay (EPA / NIEHS).
Activity calls are given as the source filed them. Rule for the calls: active = hit-call score of the fitted dose curve at least 0.9, where 1 is the maximum; inactive = score below 0.9.

Target: Hepatocyte nuclear factor 6 (Homo sapiens) (UniProt Q9UBC0)
Experiment: ATG_HNF6_CIS: Attagene CIS-FACTORIAL HepG2 Assay for human Hepatocyte Nuclear Factor 6 (HNF6) (AID 2282952)
Details: HepG2 Attagene cis-factorial HNF6 reporter transcription; actives raise or lower the signal
Procedure, shortened: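 Activity values derive from bidirectional fitting against DMSO of reporter mRNA levels, measured by capillary electrophoresis of labelled RT-PCR products from HepG2 cells exposed 24 h.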

Hepatocyte nuclear factor 6 (Homo sapiens), sequence (Q9UBC0 whole entry, looked up): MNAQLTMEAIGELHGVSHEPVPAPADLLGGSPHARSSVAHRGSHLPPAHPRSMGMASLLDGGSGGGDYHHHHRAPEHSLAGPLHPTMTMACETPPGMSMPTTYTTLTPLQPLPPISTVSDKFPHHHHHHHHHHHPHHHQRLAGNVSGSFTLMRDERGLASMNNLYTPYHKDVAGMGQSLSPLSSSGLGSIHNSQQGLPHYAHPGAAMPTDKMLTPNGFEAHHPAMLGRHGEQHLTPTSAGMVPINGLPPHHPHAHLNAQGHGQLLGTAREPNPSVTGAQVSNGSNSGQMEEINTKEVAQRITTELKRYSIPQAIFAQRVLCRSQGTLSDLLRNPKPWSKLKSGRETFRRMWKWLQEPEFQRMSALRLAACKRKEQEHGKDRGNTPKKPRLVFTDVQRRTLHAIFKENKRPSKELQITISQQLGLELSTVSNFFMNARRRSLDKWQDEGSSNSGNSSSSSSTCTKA

Compound	outcome
CNC(=C[N+](=O)[O-])NCCSCc1csc(CN(C)C)n1	inactive
O=C1CCCCCCCCCCCCCC1	inactive
CCCC(=O)OC/C=C(\C)CCC=C(C)C	inactive
CCCCCCC(O)CCCCCCCCCCC(=O)OC (stereo not drawn)	inactive
COC(=O)c1ccccc1	inactive
O=C(O)/C=C/C(=O)O	inactive
O=S(=O)(O)c1cccc2ccccc12	inactive
C/C=C(\C)C(=O)OCC/C=C\CC	inactive
CC/C=C\CC/C=C/C(OCC)OCC	inactive
C=CCOCC(CC)(CO)COCC=C	inactive
CN1CCCC1	inactive
CCO[Si](CCCN)(OCC)OCC	inactive
CCCCCCC1CCC(=O)O1 (stereo not drawn)	inactive
O=[N+]([O-])c1ccccc1C(F)(F)F	inactive
CCC(=O)OCc1ccc(OC)cc1	inactive
CCc1cc(C(N)=S)ccn1	inactive
CCC(C)=NO	inactive
COc1cccc(OC)c1C(=O)O	inactive
C=C1CC[C@H]2C[C@@H]1C2(C)C	inactive
CCCCCC1CCCC(=O)O1 (stereo not drawn)	inactive
COC(=O)[C@]1(C)CCC[C@@]2(C)[C@H]1CC=C1C=C(C(C)C)CC[C@@H]12	inactive
Cc1cc2nc3c(=O)[nH]c(=O)nc-3n(C[C@H](O)[C@H](O)[C@H](O)CO)c2cc1C	inactive
Cc1cc(-n2nc3ccc(Cl)cc3n2)c(O)c(C(C)(C)C)c1	inactive
O=C(OCc1ccccc1)c1ccccc1	inactive
CCCCCCC1CCCC(=O)O1 (stereo not drawn)	inactive
c1ccc(CNc2ncnc3nc[nH]c23)cc1	inactive
NC(=O)c1ccc(N)cc1	inactive
CC(=O)Nc1c(I)c(NC(C)=O)c(I)c(C(=O)O)c1I	inactive
